Experimental data reported in the supplement of paper PMC10849652.
Targets with a hit are over-represented here; the source holds about 8,800 in all. About 0.5% of all pairs of compound and target were hits.

Assays:
Assay in all cases: log2 fold change, soluble protein after heating vs DMSO (PISA); higher = thermal stabilisation; K562 lysate, 10 uM; active = over 0.2 and 3.5 SD of the protein, either way, in both replicates (recomputed)
[1] = compound: C=CC(=O)N1CCC[C@@H](n2nc(-c3ccc(Oc4ccccc4)cc3)c3c(N)ncnc32)C1 [ibrutinib]
In short: (§1)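 K562 pellets were dounce-homogenised in PBS pH 7.4 containing 1 mM MgCl2, and the crude extract, at 1 mg/mL protein, was exposed to 10 μM compound for 30 min. Aliquots were heated for 3 min across 48°C-58°C, pooled, brought to 0.5% NP-40 at 4°C and spun at 21,000xg for 90 min, with the supernatant taken as soluble protein. TMTpro 16plex LC-MS/MS with equalised channel sums quantified that protein. Values are log-two fold changes in thermal stability relative to solvent controls, taken from duplicates.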

[2] = compound: CC(=O)c1cnc2ccc(-c3cc(Cl)c(O)c(Cl)c3)nc2c1N[C@H]1CC[C@H](CN(C)C)CC1
In short: as §1

[3] = compound: CC(C)(C)Cn1c(N)nc2ccc(-c3[nH]c(C(C)(C)C)nc3-c3ccc(F)cc3)nc21 [ralimetinib]
In short: as §1

[4] = compound: CC(C)(O)CC(=O)NCCn1ccc2ncnc(Nc3ccc(Oc4cccc(C(F)(F)F)c4)c(Cl)c3)c21
In short: as §1

[5] = compound: CC(C)C1=C2N=C(C=C(N2N=C1)NCC3=CC=CC=C3)NCCCCCCN
In short: as §1

[6] = compound: CC1=C(C(CC(=O)N1)C2=CC=C(C=C2)C(F)(F)F)C(=O)NC3=C(C=C4C(=C3)C=NN4)F
In short: as §1

[7] = compound: CC1=C(C2=C(C=C1)C(=O)C3=CC=CC=C3N2CCCN)C
In short: as §1

[8] = compound: CC1=C(C=C(C=C1)NC(=O)C2=CC(=CC=C2)C(C)(C)C#N)NC3=CC4=C(C=C3)N=CN(C4=O)C
In short: as §1

[9] = compound: CC1=C(C=C(C=C1)NC(=O)C2=CC(=CC=C2)N(C)C)NC(=O)C3=CC=C(C=C3)O
In short: as §1

[10] = compound: CC1=CC=C(C=C1)SC2=C3C=C(SC3=CN=C2)C(=O)N
In short: as §1

[11] = compound: CCCS(=O)(=O)Nc1ccc(F)c(C(=O)c2c[nH]c3ncc(-c4ccc(Cl)cc4)cc23)c1F [vemurafenib]
In short: as §1

[12] = compound: CCCS(=O)(=O)Nc1ccc(F)c(C(=O)c2c[nH]c3ncc(Cl)cc23)c1F
In short: as §1

[13] = compound: CCN(CCCOc1ccc2c(Nc3cc(CC(=O)Nc4cccc(F)c4)[nH]n3)ncnc2c1)CCOP(=O)(O)O [barasertib]
In short: as §1

[14] = compound: CC[C@@H]1C(=O)N(C)c2cnc(Nc3ccc(C(=O)N[C@H]4CC[C@H](N5CCN(CC6CC6)CC5)CC4)cc3OC)nc2N1C(C)C [volasertib]
In short: as §1

[15] = compound: CCn1c(C(=O)N(C2CC2)C2CC2)cc2c3c(ncn3C)c(Nc3cc(C)n(C)n3)nc21
In short: as §1

[16] = compound: CN1CCN(CCOc2cc(OC3CCOCC3)c3c(Nc4c(Cl)ccc5c4OCO5)ncnc3c2)CC1 [saracatinib]
In short: as §1

[17] = compound: CN1CCN(c2nc(C3=C(c4c[nH]c5ccccc45)C(=O)NC3=O)c3ccccc3n2)CC1 [sotrastaurin]
In short: as §1

[18] = compound: CC[C@@H]1C(=O)N(C)c2cnc(Nc3ccc(C(=O)NC4CCN(C)CC4)cc3OC)nc2N1C1CCCC1
In short: as §1

[19] = compound: CCn1cc(-c2ccnc3[nH]c(-c4cccc(CN(C)C)c4)cc23)c(-c2ccc(NC(=O)N(C)C)cc2)n1
In short: as §1

[20] = compound: CN1CCC(CNc2ccc3ncc(-c4cccc(OC(F)(F)F)c4)n3n2)CC1
In short: as §1

Measured: log2 fold change

KLHL12 isoform 2 (UniProt Q53G59)
Sequence of UniProt Q53G59 (Q53G59 whole entry, looked up): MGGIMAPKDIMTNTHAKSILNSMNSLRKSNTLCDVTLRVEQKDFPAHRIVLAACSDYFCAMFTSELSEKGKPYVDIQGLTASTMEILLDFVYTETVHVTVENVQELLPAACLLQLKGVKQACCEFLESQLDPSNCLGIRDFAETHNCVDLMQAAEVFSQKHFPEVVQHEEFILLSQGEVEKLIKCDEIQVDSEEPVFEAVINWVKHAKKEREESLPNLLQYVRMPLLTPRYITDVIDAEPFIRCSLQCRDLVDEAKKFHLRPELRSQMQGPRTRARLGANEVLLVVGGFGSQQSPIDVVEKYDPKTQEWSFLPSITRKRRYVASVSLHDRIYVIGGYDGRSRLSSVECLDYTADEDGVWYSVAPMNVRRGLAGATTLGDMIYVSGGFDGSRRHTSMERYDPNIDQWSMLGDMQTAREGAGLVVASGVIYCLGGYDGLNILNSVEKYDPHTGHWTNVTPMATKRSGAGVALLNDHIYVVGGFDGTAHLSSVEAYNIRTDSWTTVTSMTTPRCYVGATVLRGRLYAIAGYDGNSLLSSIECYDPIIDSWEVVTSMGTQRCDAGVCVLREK
active: [13] -0.413
inactive: [1] 0.156 | [2] 0.067 | [3] 0.123 | [4] -0.032 | [5] 0.073 | [6] 0.026 | [7] -0.041 | [8] -0.066 | [9] 0 | [10] 0.007 | [11] 0.038 | [12] 0.061 | [14] -0.045 | [15] 0.118 | [16] 0.064 | [17] -0.045

KRIT1 (UniProt O00522)
inactive: [1] 0.089 | [2] -0.047 | [3] 0.001 | [4] -0.02 | [5] 0.045 | [6] -0.041 | [7] -0.075 | [8] 0.045 | [9] -0.011 | [10] -0.095 | [11] -0.084 | [12] 0.051 | [13] -0.084 | [18] -0.009 | [14] 0.036 | [15] -0.052 | [16] -0.103 | [17] 0.049

MAN2B2 (UniProt Q9Y2E5)
Sequence of UniProt Q9Y2E5 (Q9Y2E5 whole entry, looked up): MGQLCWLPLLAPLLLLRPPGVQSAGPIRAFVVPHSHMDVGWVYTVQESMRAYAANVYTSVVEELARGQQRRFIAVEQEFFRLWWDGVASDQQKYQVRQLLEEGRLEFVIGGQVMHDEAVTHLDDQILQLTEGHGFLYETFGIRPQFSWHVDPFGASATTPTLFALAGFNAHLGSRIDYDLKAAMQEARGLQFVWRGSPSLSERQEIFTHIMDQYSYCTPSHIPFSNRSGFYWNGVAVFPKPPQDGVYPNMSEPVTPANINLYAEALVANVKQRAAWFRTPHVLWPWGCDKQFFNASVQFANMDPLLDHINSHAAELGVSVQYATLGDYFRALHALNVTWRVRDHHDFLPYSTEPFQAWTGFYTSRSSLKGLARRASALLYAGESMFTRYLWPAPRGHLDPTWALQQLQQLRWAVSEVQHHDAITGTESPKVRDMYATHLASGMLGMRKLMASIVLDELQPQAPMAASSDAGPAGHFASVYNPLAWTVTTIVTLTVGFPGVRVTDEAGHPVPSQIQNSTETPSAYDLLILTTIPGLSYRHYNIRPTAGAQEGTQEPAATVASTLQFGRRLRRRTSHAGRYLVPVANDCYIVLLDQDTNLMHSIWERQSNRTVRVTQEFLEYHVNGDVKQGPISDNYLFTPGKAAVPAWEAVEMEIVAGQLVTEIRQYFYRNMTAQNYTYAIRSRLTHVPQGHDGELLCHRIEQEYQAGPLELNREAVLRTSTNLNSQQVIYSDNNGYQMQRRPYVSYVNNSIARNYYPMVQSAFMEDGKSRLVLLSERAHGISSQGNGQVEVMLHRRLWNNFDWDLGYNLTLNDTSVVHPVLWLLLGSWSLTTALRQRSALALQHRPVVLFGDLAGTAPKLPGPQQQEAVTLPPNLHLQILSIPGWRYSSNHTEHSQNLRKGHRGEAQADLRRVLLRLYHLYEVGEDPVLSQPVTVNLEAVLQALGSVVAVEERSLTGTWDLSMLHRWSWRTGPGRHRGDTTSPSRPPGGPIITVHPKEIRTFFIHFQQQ
active: [19] 0.648 | [20] -0.649
inactive: [1] -0.019 | [2] -0.026 | [3] 0.008 | [4] 0.083 | [5] -0.051 | [6] 0.056 | [7] -0.013 | [8] -0.013 | [9] -0.024 | [10] 0.012 | [12] -0.028 | [13] -0.047 | [18] -0.013 | [14] -0.006 | [15] -0.022 | [16] -0.053 | [17] -0.024

MAPK1 (UniProt P28482)
inactive: [1] 0.001 | [2] 0 | [3] -0.066 | [4] 0.012 | [5] -0.029 | [6] -0.022 | [7] 0.023 | [8] -0.039 | [9] -0.03 | [10] 0.003 | [11] -0.022 | [12] -0.072 | [13] -0.015 | [18] -0.013 | [14] -0.009 | [15] 0.004 | [19] 0.004 | [20] -0.023 | [16] 0.002 | [17] -0.007

LEPROT (UniProt O15243)
Sequence of UniProt O15243 (O15243 whole entry, looked up): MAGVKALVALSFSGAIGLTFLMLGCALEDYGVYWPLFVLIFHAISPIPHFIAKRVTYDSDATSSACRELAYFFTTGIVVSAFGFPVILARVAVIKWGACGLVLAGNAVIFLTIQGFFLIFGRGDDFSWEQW
inactive: [1] 0.005 | [2] -0.273 | [3] -0.034 | [4] 0.054 | [5] 0.267 | [8] 0.181 | [9] 0.016 | [10] 0 | [12] 0.112 | [13] 0.042 | [18] 0.144 | [14] 0.102 | [15] -0.086 | [19] -0.043 | [20] -0.02 | [17] -0.009

MAP4K5 (UniProt Q9Y4K4)
inactive: [1] 0.029 | [2] 0.108 | [3] 0.039 | [4] 0.002 | [5] 0.098 | [6] -0.003 | [7] 0.009 | [8] 0 | [9] 0.021 | [10] 0.025 | [11] 0.185 | [12] -0.011 | [13] 0.23 | [14] -0.069 | [15] 0.014 | [19] 0 | [20] -0.007 | [16] 0.01

L3HYPDH (UniProt Q96EM0)
inactive: [1] -0.004 | [2] 0.039 | [3] -0.021 | [4] -0.004 | [5] 0.004 | [6] -0.044 | [7] -0.001 | [8] 0.032 | [9] 0.018 | [10] -0.024 | [11] 0.04 | [12] 0.033 | [13] 0.015 | [18] 0.002 | [14] -0.017 | [15] 0.011 | [19] 0.01 | [20] 0.012 | [16] -0.027 | [17] -0.008

MON2 isoform 5 (UniProt Q7Z3U7)
inactive: [1] -0.027 | [2] 0.001 | [3] 0.017 | [4] -0.042 | [5] -0.02 | [6] 0.012 | [7] 0.002 | [8] 0.01 | [9] 0.025 | [10] 0 | [11] -0.015 | [12] 0.025 | [13] 0.008 | [18] -0.029 | [14] -0.04 | [15] 0.019 | [19] -0.07 | [20] 0.062 | [16] -0.006 | [17] -0.003

MAT2B (UniProt Q9NZL9)
Sequence of UniProt Q9NZL9 (Q9NZL9 whole entry, looked up): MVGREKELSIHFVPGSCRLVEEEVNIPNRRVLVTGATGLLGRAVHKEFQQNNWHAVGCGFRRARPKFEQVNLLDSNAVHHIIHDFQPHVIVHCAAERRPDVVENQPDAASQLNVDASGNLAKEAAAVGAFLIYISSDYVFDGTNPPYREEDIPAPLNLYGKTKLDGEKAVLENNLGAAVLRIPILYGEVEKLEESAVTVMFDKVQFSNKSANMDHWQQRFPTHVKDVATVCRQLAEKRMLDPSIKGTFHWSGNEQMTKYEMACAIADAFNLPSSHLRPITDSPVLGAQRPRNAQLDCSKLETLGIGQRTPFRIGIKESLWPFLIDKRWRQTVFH
inactive: [1] 0 | [2] -0.008 | [3] -0.005 | [4] -0.006 | [5] -0.002 | [6] -0.023 | [7] 0.016 | [8] 0.015 | [9] -0.013 | [10] -0.005 | [11] 0.036 | [12] 0.016 | [13] 0.001 | [18] -0.019 | [14] -0.006 | [15] -0.015 | [19] 0.13 | [20] 0 | [16] -0.018 | [17] 0.013

MINDY1 isoform 3 (UniProt Q8N5J2)
Sequence of UniProt Q8N5J2 (Q8N5J2 whole entry, looked up): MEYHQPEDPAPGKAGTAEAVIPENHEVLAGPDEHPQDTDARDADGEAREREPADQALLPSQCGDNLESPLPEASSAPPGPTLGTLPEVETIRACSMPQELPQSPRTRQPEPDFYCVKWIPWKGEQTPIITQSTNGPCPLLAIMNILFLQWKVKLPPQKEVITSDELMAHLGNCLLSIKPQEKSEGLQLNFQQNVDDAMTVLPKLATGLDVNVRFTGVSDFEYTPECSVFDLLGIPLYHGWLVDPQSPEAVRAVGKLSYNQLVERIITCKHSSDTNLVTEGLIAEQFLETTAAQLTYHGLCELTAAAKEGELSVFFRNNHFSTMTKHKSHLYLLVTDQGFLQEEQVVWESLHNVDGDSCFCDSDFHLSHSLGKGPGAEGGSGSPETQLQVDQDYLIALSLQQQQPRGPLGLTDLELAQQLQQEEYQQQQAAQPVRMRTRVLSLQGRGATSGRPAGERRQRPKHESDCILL
inactive: [1] 0.199 | [2] 0 | [3] 0.001 | [4] -0.121 | [5] -0.022 | [6] -0.179 | [7] -0.161 | [8] -0.034 | [9] 0.015 | [10] 0.065 | [11] -0.049 | [12] -0.26 | [13] -0.201 | [18] 0.059 | [14] -0.041 | [15] -0.106 | [16] 0.076 | [17] 0.074

MANEA (UniProt Q5SRI9)
Sequence of UniProt Q5SRI9 (Q5SRI9 whole entry, looked up): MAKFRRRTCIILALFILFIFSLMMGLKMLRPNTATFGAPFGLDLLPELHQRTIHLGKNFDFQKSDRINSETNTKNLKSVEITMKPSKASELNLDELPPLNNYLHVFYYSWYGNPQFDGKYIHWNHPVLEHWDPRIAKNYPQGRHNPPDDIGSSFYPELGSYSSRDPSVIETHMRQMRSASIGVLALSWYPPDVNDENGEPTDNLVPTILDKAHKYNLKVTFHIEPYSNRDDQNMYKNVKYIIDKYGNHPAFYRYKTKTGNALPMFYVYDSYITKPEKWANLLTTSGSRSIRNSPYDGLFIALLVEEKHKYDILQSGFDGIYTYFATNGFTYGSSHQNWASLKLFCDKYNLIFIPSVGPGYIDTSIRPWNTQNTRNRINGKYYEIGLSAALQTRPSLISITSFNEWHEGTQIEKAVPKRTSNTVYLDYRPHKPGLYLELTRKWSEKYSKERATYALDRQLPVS
active: [19] -0.627
inactive: [1] 0 | [2] 0.038 | [3] 0.024 | [4] -0.1 | [5] 0.041 | [7] -0.009 | [8] 0.037 | [9] 0.114 | [10] 0.068 | [11] 0.035 | [12] -0.019 | [13] -0.071 | [18] -0.001 | [14] -0.084 | [15] 0.005 | [20] 0.254 | [16] -0.059 | [17] -0.019

MPP1 (UniProt Q00013)
Sequence of UniProt Q00013 (Q00013 whole entry, looked up): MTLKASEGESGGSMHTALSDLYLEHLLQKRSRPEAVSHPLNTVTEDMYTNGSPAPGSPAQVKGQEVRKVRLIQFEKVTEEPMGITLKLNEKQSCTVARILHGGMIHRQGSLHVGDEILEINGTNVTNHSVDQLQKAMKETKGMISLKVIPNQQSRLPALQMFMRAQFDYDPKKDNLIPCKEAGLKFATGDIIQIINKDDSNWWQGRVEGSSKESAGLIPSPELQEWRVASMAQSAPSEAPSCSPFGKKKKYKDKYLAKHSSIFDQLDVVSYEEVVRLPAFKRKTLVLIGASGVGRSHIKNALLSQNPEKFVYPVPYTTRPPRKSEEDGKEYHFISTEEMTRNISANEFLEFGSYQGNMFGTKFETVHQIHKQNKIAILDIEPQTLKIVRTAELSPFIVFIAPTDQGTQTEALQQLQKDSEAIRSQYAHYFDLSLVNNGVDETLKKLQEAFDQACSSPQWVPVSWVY
inactive: [1] 0.035 | [2] 0.011 | [3] -0.01 | [4] -0.002 | [5] 0.02 | [6] -0.019 | [7] 0.018 | [8] 0.022 | [9] 0.012 | [10] -0.004 | [11] 0.014 | [12] -0.005 | [13] -0.014 | [18] 0.001 | [14] -0.029 | [15] -0.011 | [19] -0.008 | [20] -0.034 | [16] -0.001 | [17] -0.007

MRPL35 (UniProt Q9NZE8)
inactive: [1] -0.019 | [2] -0.014 | [3] 0.041 | [4] 0.047 | [5] 0.013 | [6] -0.012 | [7] -0.108 | [8] -0.032 | [9] 0.032 | [10] 0.01 | [11] 0.091 | [12] -0.001 | [13] 0.021 | [14] 0.013 | [15] 0.005 | [19] -0.124 | [20] -0.011 | [16] 0.04 | [17] -0.019

MED25 isoform 3 (UniProt Q71SY5)
inactive: [1] -0.034 | [2] 0.001 | [3] -0.071 | [4] 0.045 | [5] -0.023 | [6] 0.038 | [7] -0.039 | [8] 0.035 | [9] 0.057 | [10] 0.025 | [12] 0.018 | [13] 0.034 | [14] -0.032 | [15] -0.046 | [19] 0.013 | [20] -0.056 | [16] 0.032 | [17] 0.083
active: [18] -0.256

MME (UniProt P08473)
Sequence of UniProt P08473 (P08473 whole entry, looked up): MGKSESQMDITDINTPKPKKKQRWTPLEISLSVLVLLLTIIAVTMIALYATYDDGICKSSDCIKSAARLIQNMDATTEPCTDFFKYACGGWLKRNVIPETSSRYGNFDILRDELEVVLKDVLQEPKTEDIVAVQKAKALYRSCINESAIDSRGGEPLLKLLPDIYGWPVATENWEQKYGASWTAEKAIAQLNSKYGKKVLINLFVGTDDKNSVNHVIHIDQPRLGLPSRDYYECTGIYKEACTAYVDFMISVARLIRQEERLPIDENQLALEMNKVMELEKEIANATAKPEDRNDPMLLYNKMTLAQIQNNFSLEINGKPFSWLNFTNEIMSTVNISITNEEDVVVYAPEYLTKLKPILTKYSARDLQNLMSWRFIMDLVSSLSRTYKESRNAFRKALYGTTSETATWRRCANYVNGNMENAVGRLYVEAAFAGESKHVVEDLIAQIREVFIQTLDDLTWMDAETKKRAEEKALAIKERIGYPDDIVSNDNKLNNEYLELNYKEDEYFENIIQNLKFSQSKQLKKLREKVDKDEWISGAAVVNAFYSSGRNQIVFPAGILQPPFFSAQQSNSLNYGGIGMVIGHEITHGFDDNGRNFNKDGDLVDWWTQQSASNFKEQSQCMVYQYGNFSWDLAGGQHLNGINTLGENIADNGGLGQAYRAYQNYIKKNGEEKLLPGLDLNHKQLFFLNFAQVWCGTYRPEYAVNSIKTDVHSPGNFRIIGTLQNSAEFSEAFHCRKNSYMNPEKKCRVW
inactive: [1] 0.286 | [2] -0.093 | [3] -0.117 | [4] -0.156 | [5] -0.012 | [6] -0.024 | [7] -0.23 | [8] 0.007 | [9] -0.025 | [10] -0.043 | [12] -0.092 | [13] -0.084 | [14] 0.001 | [15] 0.075 | [19] -0.044 | [20] 0.009 | [16] -0.114 | [17] 0.016

LRPPRC (UniProt P42704)
inactive: [1] 0.006 | [2] 0.023 | [3] 0.027 | [4] 0.019 | [5] 0.018 | [6] -0.011 | [7] 0.038 | [8] -0.009 | [9] 0.052 | [10] 0.016 | [11] 0.032 | [12] 0.024 | [13] 0.101 | [18] -0.141 | [14] -0.072 | [15] 0.076 | [19] 0.033 | [20] -0.087 | [16] 0.045 | [17] 0.005

MCMBP (UniProt Q9BTE3)
Sequence of UniProt Q9BTE3 (Q9BTE3 whole entry, looked up): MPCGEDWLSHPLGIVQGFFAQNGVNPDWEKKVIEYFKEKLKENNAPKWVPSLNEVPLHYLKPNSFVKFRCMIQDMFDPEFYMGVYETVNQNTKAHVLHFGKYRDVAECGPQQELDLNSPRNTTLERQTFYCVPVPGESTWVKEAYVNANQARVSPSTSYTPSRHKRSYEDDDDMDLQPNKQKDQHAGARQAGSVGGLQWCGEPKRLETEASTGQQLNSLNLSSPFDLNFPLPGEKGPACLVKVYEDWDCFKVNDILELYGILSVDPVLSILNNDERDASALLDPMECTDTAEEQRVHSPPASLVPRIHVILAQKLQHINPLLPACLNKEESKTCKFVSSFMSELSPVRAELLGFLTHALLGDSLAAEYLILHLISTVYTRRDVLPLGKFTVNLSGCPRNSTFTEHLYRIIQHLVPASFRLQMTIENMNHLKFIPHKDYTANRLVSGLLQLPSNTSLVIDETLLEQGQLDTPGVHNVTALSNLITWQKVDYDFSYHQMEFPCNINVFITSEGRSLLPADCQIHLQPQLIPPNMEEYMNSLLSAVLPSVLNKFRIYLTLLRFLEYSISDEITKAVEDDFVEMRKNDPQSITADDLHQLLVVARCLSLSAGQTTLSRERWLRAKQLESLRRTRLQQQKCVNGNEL
inactive: [1] 0.001 | [2] -0.007 | [3] 0.016 | [4] 0.038 | [5] -0.009 | [6] 0 | [7] 0.008 | [8] 0.008 | [9] 0.011 | [10] 0.014 | [11] -0.029 | [12] 0.019 | [13] -0.007 | [18] 0.006 | [14] -0.026 | [15] 0.043 | [19] 0.035 | [20] -0.032 | [16] 0.02 | [17] 0.015
